Whole data set: some 25,000 sequences, median “ln(normalized median fluorescence intensity)” near 7.1, cut for the highest 2% near 10. The sample as a whole holds a higher share of the highest values than the screen did.
Test system: PfSIP2 AP2 domain 1 (GST-tagged)
Test: gcPBM binding intensity (ln(normalized median fluorescence intensity)); higher = stronger DNA binding
How it was run: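 GST-tagged P. falciparum DNA-binding domains, expressed in E. coli (about 25 μg on average), were applied for 1 h to an Agilent 4 × 180k array of primer-extended double-stranded 36-bp intergenic genomic probes plus negative controls. The binding buffer was 1× PBS with 1% milk, 0.2 mg/ml BSA, 0.5% salmon testes DNA and 0.03% Triton X-100. Bound protein was detected with Alexa488 anti-GST antibody and scanned at 488 nm. Binding intensity is the highest Masliner-normalised natural-log median intensity across replicate spots of either probe orientation.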

Sequence	gcPBM binding intensity (ln)
ATAAAAGAATAAATAAAACACATATATATATATATA [XGTACX_negctrl_site31]	9.43
TAAATATAAAAATGCACACACACAAAAAAAAAAAAA [CACACA_site895]	7.44
TAATATATGTATTGCACACCTATAACCATTATTTCT [CACACA_site1498]	7.06
TACAAATATATATGCACACACATATACATACAGATA [CACACA_site5238]	7.27
TGTAATATGAAATGTGTACACACGCACCCACAAAAA [CACACA_site8948]	10.9
ACCTATTTCAAACACACACACACACCCACAAACATA [CACACA_site977]	7.62
TATATTTTTATGTGTGTGCACAAAATAACAAAATAT [GTGCAC_site9596]	9.36
ATTATTTGTAATATAACACACACAAAAAAAGACTCG [CACACA_site8487]	7.1
ATCATATGTATGCATACACACAAAAAGTTATTTATA [CACACA_site6325]	7.06
TCAAATATTCATAAATGTACATTTATTTTTCTCCTT [XGTACX_site5827]	6.74
GAAATAATTTCATATACACACATATACATACATACA [CACACA_site1358]	7.5
AAAGAATTTGCATATACACACAAAAAAATAAATACA [CACACA_site4373]	7.03
TAAACATAAATATGCACACATATACATATATTCATA [CACACA_site2667]	7.34
TATATATTTCGGTGTGCACACTTTTTATTTTTATCC [CACACA_site1726]	8.4
AAAATTTATAGTATGGTGCATAAAAATATATATATA	10.3
TTATCTCTACAAAGTGCACACACGTAAAAACATATA [CACACA_site3957]	10.4
CTTTTTATTTAGGAGGTGCATGTAATACGGAACATA	10.9
ATTTTTCTAAAATACTGTACAAAGGTGCATAAAAAG [XGTACX_site4425]	11.5
TTAAAAATAAATTCATGTACATAATATATATATATA [XGTACX_site7908]	9.25
TTTTAGCACTTATTATAAGATATCAAAAAGATGGGT [XGTACX_negctrl_site325]	7.32
ATTATATATATTTATGCACACAAAATATATTATATA [CACACA_site9244]	7.56
ATTTCATATGGTCAACGTACTCATGCATCCCTCCTT [XGTACX_site437]	6.86
TTAACAAAACATAAGGTGCTTAAAATTTTATATCAC [GTGCAC_site9839]	7.96

Sequence	gcPBM binding intensity (ln)
ACATGAATATATACACGTACATATATACATATATAT [XGTACX_site5872]	7.42
TTTTACGTGAGTAATACACACATATAAGTTTATATA [CACACA_site4120]	6.74
TATATATATAAGTGCACACTGAACCAAGAAAATTAT [CACACA_site3008]	10.5
TATTAAAATATGTCAGTTCTTAAAAAGTTGATGAGT [GTGCAC_negctrl_site77]	7.17
AATATATGCTTTCGTTATATTAAATTCAATTTAATG [GTGCAC_negctrl_site76]	6.95
ATATACATATCAATGTAATATTATATACTTTTTTAG [CACACA_negctrl_site816]	6.77
AAAACAATAATATACTGTACATATATATAATAACAT [XGTACX_site6188]	7.13
ATGTTATATATGTATTGTACGTATTTTGTATATTAT [XGTACX_site6607]	7.4
TACACAAATATATATATATATATATATATATATATA [XGTACX_negctrl_site305]	9.89
CTTTTATGAAACAGTGCACACATAAAAATATATACA [CACACA_site8981]	11.3
AAAAACAAACTGTGCATGCACCAAAAAAAAAAAAAA	10.4
TATAAACATAAAACCAGTACATATATATTTTTCTTC [XGTACX_site212]	6.84
ATTTTAAAAAGGATAGTGCAAATGTTAAAATAGGAC	8.74
ATATTTTATGTAAAGGTGCAAAACAACATTAAAAAA	10.5
ATATATATATATAAAGTGCAAAAATGAAAGTAAGAC [GTGCAC_site9850]	9.25
TTTATAAAATATCTTTCACACATTACTATGTATTAT [CACACA_site5148]	6.83
CACACCCACCAACACACACACACACCCACCCATATA [CACACA_site366]	7.11
ATAGGACCTATGTGCCCATGGGTACATTAAAAAAAA [CACACA_negctrl_site1465]	6.83
TTTTGAAGTAACAAATAAATAAATAAATATATAAAA [GTGCAC_negctrl_site517]	6.92
CATATATAAATATAAATATATATATATATATATATG [XGTACX_negctrl_site493]	7.56
TCTTATGAATATCCCCGTACACATATATTTCTTATA [XGTACX_site6877]	7.22
TATATATTATACACGTGTACACATTATAACAATATA [XGTACX_site7799]	7.4
ACAAATATGAGAAATTGTACATATAATAAAATAGTA [XGTACX_site2573]	6.93

Sequence	gcPBM binding intensity (ln)
TTGAAAAATCAGCACACACACAAATACATACATATT [CACACA_site7505]	7.03
CCTTAAAATAAGATATGTACGCAAAGGAAAACAAAG [XGTACX_site6057]	7.62
AATGTGCAAACAAACTGTACTTTTTTTTTTTTTTTT [XGTACX_site928]	7.84
TTTTTAATTTTATATACACACATAAAATATATGAAG [CACACA_site3145]	7.01
CACGTGAAAATACAAGCATGCAAGCTTTTTTTTTCT [TGCATGCA_site642]	6.53
CTATGCATTTATAGTGCATGTAAAATATAAGATAAT [TGCATGCA_site71]	10.3
GTACACCTATAATATACACACAACAAATATGCACAT [CACACA_site6603]	8.84
TTGCAATAATGTTGCACACTAAATAGTCATATATAA [CACACA_site263]	7.31
CCTATATAATATATTTGTACTTAATAATTAAAGTGT [XGTACX_site5151]	7.16
AAATATTTTTAGAGTGCATGTAATAAAAATATAATG [TGCATGCA_site19]	10.1
TTTAATCATATGTTATATAATAAGCCCCCCCCCCAA [CACACA_negctrl_site486]	10.2
TTTTAAAATTATTAGGTGCATATTTATTCTATATTT	10
TTTTTTATTTTGTGCACACACATAAAAATATAAATA [CACACA_site6497]	9.8
ATATGTAGAAGTAATGCACACATATGTATATATATA [CACACA_site8796]	8.38
TTATTTTCTTTCTATGCACACGCACGTATTTGCCCA [CACACA_site9104]	7.91
TTTTTCTCTTTAAGGTGTACAATAATACAGTAACCA [XGTACX_site300]	7.44
TTTGATTTTAATGTGTGTACACATTTATTTATATAA [XGTACX_site4806]	7.74
ATTTATTTATTTATATGTACATATATATATATATAT [XGTACX_site339]	9.54
ATGGTGCAACATTATGCACACCGTTAAATAACTAAT [CACACA_site9280]	11.8
ATGAAATATTTATTTGTGCACTTAATTTGTTGGAAA	10.4
ATATATTTTTTTTTTTGTACGTATATTTATATAATT [XGTACX_site8719]	7.1
TACTTTTATATAGAAAGTACATACAATTCATAGAAT [XGTACX_site2182]	6.98
TAAATATATTTATATTGTACATTTATGTTGATACCA [XGTACX_site228]	6.88

Sequence	gcPBM binding intensity (ln)
TATGTATTAATGAGAACATGCAAAATAATAAACAAT [TGCATGCA_site362]	7.24
TTTTTTAAATATTATTTTTATGAGTAAATATATTAT [GTGCAC_negctrl_site277]	6.71
TTTTTTATTTTGTGCACACACATAAAAATATATATA [CACACA_site761]	9.42
ATATTATATTATTAATGTACATATATATAATTTTAA [XGTACX_site4974]	7.05
TAAAAACATTTAAATTGTACGGAAATAAAAATTTTT [XGTACX_site8225]	6.94
TTATAAAAAATTTTAGTGCATATATGATTTATATAT [GTGCAC_site9831]	8.21
ACATATATATATATTACACACACACTAATAAAATAA [CACACA_site7920]	7.24
AAAAAGAACACAAAAAGTACAAAAATTATAATGATA [XGTACX_site2676]	6.98
TTTTCATTTGTGACAGTGCAAAATGTTATATTAAAA [GTGCAC_site9647]	8.57
ATGGAATATTTCATGATTTTTTTAATTTTTTTATTG [XGTACX_negctrl_site55]	6.6
AATAATAATAAAAAGGTGCTGAAATATTTTTATTAT [GTGCAC_site9763]	8.38
AAATTAAATAAATTTACACACTAAAAATTACATATA [CACACA_site1054]	6.88
TGTACGTTTTATAACACACACACAAAAAAAAAAAAA [CACACA_site3875]	7.09
AAAAAAAATTTAATTGCACACAGGAAAATATAATTT [CACACA_site3810]	7.01
ATTATCCATCAAAAGGTGCAAATTTTTAATTATAAA [GTGCAC_site9932]	11.1
ATAGATGCATATTATACACACATATGTAAATACATT [CACACA_site4691]	7.06
TATGCACCCAGACACACACACACAACTAAAAAATAA [CACACA_site2567]	10.7
GTTCTAAATATTATTGCATGTTGCACGTTTCTCTGT [TGCATGCA_site159]	7.65
TACATATTGATATATACACACAAAAAAATAAATTCT [CACACA_site6198]	7
ATCATATTTATGTTGGTGCATTATACATAAAGTTTA [GTGCAC_site9574]	10.2
ATAAACATATAAAAAGTGCATATTCATATATCTACT	8.7

— the supplement of paper PMC11417369
